Measured values published in PubChem BioAssay (NCATS).
Inconclusive results are not listed. A call without a number means that no potency is given here. Activity calls are given as the source filed them. The call rests on the fitted dose curve; in most records, active means well fitted cell-killing curve with a large enough effect; inconclusive means small, poorly fitted or top-dose-only effect; inactive means flat fitted curve, though single readings scatter.

Assay: Cell Viability - LYMP2-011 (AID 969); further: nearly all actives have a fitted effect of over 60% in size
Settings: LYMP2-011 lymphoblastoid cells viability; series mostly up to 92.2 µM
Description: NIH Chemical Genomics Center [NCGC]
NIH Molecular Libraries Screening Centers Network [MLSCN]
National Institutes of Environmental Health Sciences [NIEHS]
National Toxicology Program [NTP]
We have developed a 1536-well cell-based assay for quantitative high throughput screening (qHTS) against a number of cell lines to determine in vitro cytotoxicity of small molecules. This particular assay uses a human lymphoblastoid cell line (LYMP2-011) purchased from Coriell Institute for Medical Research.
NCGC Assay Protocol Summary:
The CellTiter-Glo luminescent cell viability assay (Promega) is a homogeneous method to measure the number of viable cells in culture. The end point readout of this assay is based on quantitation of intracellular ATP, an indicator of metabolic activity, using the luciferase reaction. Luciferase catalyzes the oxidation of beetle Luciferin to oxyluciferin and light in the presence of ATP. The luminescent signal is proportional to amount of ATP present.
Using the CellTiter-Glo luminescent cell viability assay, the amount of cellular ATP was measured in the lymphoblastoid cell line with complete culture medium following compound treatment for 24 hours. The assay was performed in opaque white Kalypsys 1536-well plates. In the screen, tetraoctylammonium bromide was used as positive control. Library compounds were measured for their ability to cause acute toxicity in the cell line, as reflected by a decrease in intracellular ATP levels, in a concentration-dependent manner. […] AC50 values were determined from concentration-response data modeled with the standard Hill equation.
qHTS protocol for CellTiter Glo lymphoblastoid cellular assay
[Step] [Parameter] [Value] [Description]
1. Reagent; 5 uL; 2500 lymphoblastoid cells/well
2. Time; 5 hr; 37 C incubation
4. Controls; 23 nL; Tetraoctylammonium bromide 6.4pM to 92 uM
5. Time; 24 hr; 37 C incubation
6. Reagent; 5 uL; CellTiter Glo reagent
7. Time; 30 min; Room Temperature
8. Detection; Luminescence; Viewlux plate reader
Keywords: cell viability, cytotoxicity, lymphoblastoid cell line, luminescence, NTPHTS, NTPHTS_NCGC, NIEHS, DSSTox, MLSMR, MLSCN, NIH Roadmap, qHTS, NCGC
Potency means the concentration at half of the fitted maximal effect.

Compound	Potency
COC(C)(C)C	inactive
O=[N+]([O-])c1cccc(O)c1	inactive
O=C(O)C(Br)CBr (stereo not given)	inactive
c1ccc(N=NNc2ccccc2)cc1	inactive
ClCCCCl	inactive
O=[N+]([O-])/C=C/c1ccccc1	50.1 µM (active)
O=C(O)c1cccc(Cl)c1	inactive
CCCCCCCCCCCCCl	inactive
CCCCCOC(=O)c1ccccc1C(=O)OCCCCC	inactive
Nc1ccccc1-c1ccccc1	inactive
CC(C)(Cl)[N+](=O)[O-]	inactive
CC(Cl)CCl (stereo not given)	inactive
Cc1cccc(N)c1C	inactive
Oc1cc(Cl)cc(Cl)c1	inactive
COC(=O)Nc1nc2ccccc2[nH]1	inactive
O=[N+]([O-])c1ccc2c3c(cccc13)CC2	inactive
Oc1cc(Cl)ccc1Cl	inactive
CC(C)CC(C)N (stereo not given)	inactive
OCCBr	inactive
c1ccc(C2CO2)cc1 (stereo not given)	inactive

Compound	Potency
CCN(CC)N=O	inactive
[N-]=[N+]=[N-]	inactive
Nc1ccc(Cc2ccc(N)c(Cl)c2)cc1Cl	inactive
CC(=O)NNc1ccccc1	inactive
c1ccc(Nc2ccc(Nc3ccccc3)cc2)cc1	inactive
CC1CC(=O)O1 (stereo not given)	inactive
O=C(O)CCl	inactive
CCOP(=O)(OCC)OCC	inactive
Cc1ccc(N=C=O)cc1N=C=O	inactive
O=S(=O)(O)F	inactive
O=C(Cl)c1ccccc1F	inactive
CN=C=O	inactive
N#C/C=C/C#N	39.8 µM (active)
Clc1ccc(C(c2ccccc2Cl)C(Cl)(Cl)Cl)cc1 (stereo not given)	inactive
NNC(N)=S	inactive
c1ccc(NNc2ccccc2)cc1	inactive
C=CC=O	inactive
CC(C)(C)OOC(=O)c1ccccc1	inactive
Clc1cccc2ccccc12	inactive
N#CCCC#N	inactive
